Among the data in PubChem BioAssay are z-score and composite z-score values, retold here.

Assay [1] is described as follows: resazurin metabolic signal in HepG2 cells – cell-based, resazurin fluorescence, 24 h, PK04 Diversity Set, profiling panel (AID 1172). The note with it: HepG2 viability, higher = more signal. In general terms: Resazurin is reduced to fluorescent resorufin, in cell work by metabolically active cells.
Assay [2] can be described thus: budding yeast growth changes without added modifier – OD600, strain BY4716, 24 h, basal condition, primary screen (AID 1173). The note with it: S. cerevisiae BY4716 growth, OD600, 24 h; higher = more signal, called active from +8 up or from −8 down.
Assay [3] can be described thus: viability profiling in MM1S myeloma cells – cell-based, resazurin fluorescence, basal, 24 h, PK04 Diversity Set, profiling panel (AID 1174).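 Further: MM1S multiple myeloma cell line.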 The settings on record: higher = more signal, called active from +8 up or from −8 down.
Assay [4] addresses Dihydroorotate dehydrogenase (quinone), mitochondrial (Plasmodium falciparum (isolate 3D7)) (UniProt Q08210). The experiment in a line: inhibition of P. falciparum DHODH – biochemical, C-terminal His tag, absorbance 600 nm, primary screen (AID 1175).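 Further: recombinant parasite enzyme with a five histidine tag at its C terminus.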 The note with it: PfDHODH enzyme, DCIP absorbance 600 nm; higher = more signal, called active from +8 up or from −8 down.
A short description of assay [5]: inhibition of PAO1 biofilm formation – strain PAO1, LB-PBS medium, absorbance 600 nm, primary screen (AID 1176). The note with it: P. aeruginosa PAO1 growth/biofilm, A600, 12 h; higher = more signal.
Assay [6] is described as follows: growth modulation of vineyard yeast isolate – strain RM11-1a, OD600, basal, 24 h, primary screen (AID 1177).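 Further: cultures grown under basal conditions with no added stressor.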 The settings on record: S. cerevisiae RM11-1a growth, OD600, 24 h; higher = more signal, called active from +8 up or from −8 down.
A short description of assay [7]: growth of efflux-deficient E. coli DRC39 – strain DRC39, OD650, 24 h, E. coli filamentation inducers, primary screen (AID 1178).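 Further: growth measured as culture turbidity by optical density at 650 nm.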 The settings on record: E. coli DRC39 acrAB, higher = more signal, called active from +8 up or from −8 down.
Assay [8] can be described thus: growth of efflux-deficient E. coli DRC39 – strain DRC39, OD650, 48 h, E. coli filamentation inducers, primary screen (AID 1179).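 Further: screen aims at cell division blockers that make cells filament.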 The settings on record: E. coli DRC39 delta-acrAB growth, higher = more signal, called active from +8 up or from −8 down.
Assay [9] can be described thus: viability profiling in RPMI8226 myeloma cells – cell-based, resazurin fluorescence, basal, 24 h, PK04 Diversity Set, profiling panel (AID 1180).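 Further: RPMI8826 multiple myeloma cell line at 5000 cells per well.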 The settings on record: higher = more signal.
Assay [10] addresses E3 ubiquitin-protein ligase XIAP (Homo sapiens) (UniProt P98170). The experiment in a line: small molecules binding XIAP protein – biophysical, small-molecule microarray, fluorescence 635 nm, primary screen (AID 1181).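 Further: score merges 667 nm emission and signal to noise over triplicate slides.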 The settings on record: higher = more signal.
In assay [11] the test system is XIP peptide (Xip251-270) binding. The assay can be described thus: XIP fragment 251-270 binding compounds – biochemical, small-molecule microarray, fluorescence 635/667 nm, 0.1 µg/mL protein, primary screen (AID 1182). The settings on record: fluorescent protein binding, 635 nm, higher = more signal, called active from +8 up or from −8 down.
The next assay deals with XIP peptide (Xip251-270). The experiment in a line: compounds binding XIP fragment 251-270 – biochemical, small-molecule microarray, fluorescence 635/667 nm, 0.5 µg/mL protein, primary screen (AID 1183). The note with it: fluorescence 635 nm, higher = more signal.
The nature of assay [12]: blood-stage malaria parasite viability loss – strain 3D7, DAPI fluorescence, 100 nL, primary screen (AID 1184).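 Further: parasites grown inside human red blood cells in medium with human serum.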 The note with it: P. falciparum 3D7 growth, 3 d, higher = more signal.
The target of assay [13] is Homeobox protein Hox-A13 (Mus musculus) (UniProt Q62424). The assay can be described thus: disruptors of Hoxa13 oligonucleotide interaction – biochemical, fluorescence polarization, labeled oligonucleotide, primary screen (AID 1185). The note with it: Hoxa13:DNA binding, 15 min, higher = more signal, called active from +8 up or from −8 down.
Chain of Homeobox protein Hox-A13 (Mus musculus) (Q62424 whole entry, looked up): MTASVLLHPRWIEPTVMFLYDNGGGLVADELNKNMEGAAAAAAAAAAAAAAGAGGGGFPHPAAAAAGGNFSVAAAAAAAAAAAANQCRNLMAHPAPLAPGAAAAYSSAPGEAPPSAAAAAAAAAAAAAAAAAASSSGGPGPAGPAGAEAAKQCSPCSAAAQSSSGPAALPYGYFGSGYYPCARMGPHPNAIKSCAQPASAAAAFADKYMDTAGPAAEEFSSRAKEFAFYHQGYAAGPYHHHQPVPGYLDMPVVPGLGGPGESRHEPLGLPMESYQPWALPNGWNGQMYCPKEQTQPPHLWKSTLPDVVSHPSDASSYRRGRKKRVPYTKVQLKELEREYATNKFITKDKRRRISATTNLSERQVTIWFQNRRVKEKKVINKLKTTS
The nature of assay [14]: blockers of DNA damage checkpoint Chk1 activation – imaging, HeLa, hydroxyurea, phospho-Chk1 antibody, percent positive cells, primary screen (AID 1186). The settings on record: hydroxyurea-induced phospho-Chk1 immunofluorescence imaging, higher = more signal.
A short description of assay [15]: blockers of DNA damage checkpoint Chk1 activation – imaging, HeLa, hydroxyurea, phospho-Chk1 nuclear intensity, primary screen (AID 1187). The settings on record: hydroxyurea-induced phospho-Chk1 immunofluorescence imaging, higher = more signal.

Calls of active or inactive are those of the source. Unless noted, how the calls were made is not given here.

Chain of E3 ubiquitin-protein ligase XIAP (Homo sapiens) (P98170 whole entry, looked up, the tested form may be a part): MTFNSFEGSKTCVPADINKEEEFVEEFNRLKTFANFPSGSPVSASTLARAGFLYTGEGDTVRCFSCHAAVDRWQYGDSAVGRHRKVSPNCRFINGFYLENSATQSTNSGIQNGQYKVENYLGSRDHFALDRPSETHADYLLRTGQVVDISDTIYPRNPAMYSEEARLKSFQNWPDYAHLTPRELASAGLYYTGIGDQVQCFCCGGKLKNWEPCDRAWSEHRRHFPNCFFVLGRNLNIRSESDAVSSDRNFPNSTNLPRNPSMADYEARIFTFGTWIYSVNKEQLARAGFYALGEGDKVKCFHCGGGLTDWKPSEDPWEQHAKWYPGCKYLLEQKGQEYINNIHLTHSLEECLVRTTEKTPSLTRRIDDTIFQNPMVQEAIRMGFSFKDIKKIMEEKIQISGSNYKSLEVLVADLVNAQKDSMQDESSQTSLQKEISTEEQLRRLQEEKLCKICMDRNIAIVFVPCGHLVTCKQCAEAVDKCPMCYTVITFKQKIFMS
Chain of Dihydroorotate dehydrogenase (quinone), mitochondrial (Plasmodium falciparum (isolate 3D7)) (Q08210 whole entry, looked up): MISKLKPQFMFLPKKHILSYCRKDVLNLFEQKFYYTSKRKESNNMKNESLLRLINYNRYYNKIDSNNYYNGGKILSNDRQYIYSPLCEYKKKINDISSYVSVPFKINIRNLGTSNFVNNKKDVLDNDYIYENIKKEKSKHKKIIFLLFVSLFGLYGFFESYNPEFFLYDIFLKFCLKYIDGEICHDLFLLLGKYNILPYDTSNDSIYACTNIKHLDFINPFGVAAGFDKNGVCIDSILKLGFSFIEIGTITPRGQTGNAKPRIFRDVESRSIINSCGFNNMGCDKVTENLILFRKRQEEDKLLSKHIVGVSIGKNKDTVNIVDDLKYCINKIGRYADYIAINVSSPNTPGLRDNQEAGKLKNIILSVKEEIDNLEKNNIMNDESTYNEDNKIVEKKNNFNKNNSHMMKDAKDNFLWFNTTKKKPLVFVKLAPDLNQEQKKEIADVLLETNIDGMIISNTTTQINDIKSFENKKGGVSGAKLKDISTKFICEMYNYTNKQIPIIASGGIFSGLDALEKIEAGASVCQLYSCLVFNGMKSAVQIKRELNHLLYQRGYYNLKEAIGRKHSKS

With `CCCCCCc1nc(-c2ccc(-c3ccc(Cl)c(Cl)c3)o2)c(C)c2c1[Si](C(C)C)(C(C)C)OC2`, the z-score in [1] was -0.865; in assay [2], -4.18 (inactive); in assay [3], -2.84 (inactive); in [5], 0.668 (inactive); in [6], -0.721 (inactive); in [7] it was -0.0618 (inactive). Also, the z-score is -0.616 (inactive) in [8]; -1.42 in assay [9]; -2.4 in [12]; -2.13 (inactive) in assay [13]; 0.394 (inactive) in [14]; 0.251 (inactive) in assay [15]. For the same molecule, the composite z-score in assay [4] is -2.2 (inactive); in assay [10], -0.113; in assay [11], -0.376 (inactive); in the assay on XIP peptide (Xip251-270), 0.148.
With `CN1C(=O)C2C=CC(C(O)c3ccc(F)cc3)N(N(c3ccccc3)c3ccccc3)C2C1=O` (stereo not given), the z-score is -0.898 in assay [1]; 0.41 (inactive) in assay [2]; -0.957 (inactive) in [3]; 1.14 (inactive) in assay [5]; 0.242 (inactive) in assay [6]; -0.513 (inactive) in [7]. Also, the z-score in [8] was -0.26 (inactive); in [9], -1.36; in assay [12], 0.988; in [13], -3.45 (inactive); in assay [14], 1.17 (inactive); in assay [15] it was 0.568 (inactive). In addition, the composite z-score in [4] was -0.0882 (inactive); in assay [10], 0.499; in assay [11], -0.0116 (inactive); with XIP peptide (Xip251-270), -0.0807.
As to `COCC(=C=CC[C@@H](O)c1ccc(OCCO)cc1)C[C@@H](O)c1ccccn1`, the z-score was -0.495 in assay [1]; -0.58 (inactive) in assay [2]; -0.46 (inactive) in assay [3]; 1.05 (inactive) in assay [5]; -0.0975 (inactive) in [6]; 0.0525 (inactive) in assay [7]. The z-score is 0.0639 (inactive) in assay [8]; -0.104 in assay [9]; 0.797 in assay [12]; -5.97 (inactive) in [13]; 0.117 (inactive) in assay [14]; 0.265 (inactive) in assay [15]. Besides, the composite z-score is -2.5 (inactive) in assay [4], 0.0785 in [10], 1.51 (inactive) in assay [11] and -0.161 with XIP peptide (Xip251-270).
`NC(=O)NCC#Cc1ccc2c(c1)[C@]1(C(=O)N2)[C@H](C(=O)O)[C@H]2C(=O)O[C@H](c3ccccc3)[C@H](c3ccccc3)N2[C@@H]1c1ccc(O)cc1`: the z-score in assay [1] was 0.891; in assay [2], -0.0841 (inactive); in assay [3] it was 0.587 (inactive); in assay [5] it was 0.393 (inactive); in [6], 0.0591 (inactive); in assay [7], -0.131 (inactive). Also, the z-score in assay [8] was -0.0796 (inactive); in assay [9] it was 0.902; in assay [12] it was 0.137; in [13], -5.06 (inactive); in assay [14] it was 0.0315 (inactive); in assay [15], 0.118 (inactive). For the same molecule, the composite z-score in [4] was -1.63 (inactive); in assay [10], 0.0043; in assay [11], 0.88 (inactive); with XIP peptide (Xip251-270), 0.275.
Consider `COc1ccc(NC(=O)O[C@H]2[C@H](OC(=O)c3cc4ccccc4[nH]3)[C@@H](OC(=O)c3cc4ccccc4[nH]3)[C@@H](OC)O[C@@H]2CO)cc1`, for which the z-score was -1.08 in [1]; -0.302 (inactive) in [2]; -1.68 (inactive) in assay [3]; 0.305 (inactive) in [5]; -0.575 (inactive) in [6]; 1.13 (inactive) in assay [7]. Besides, the z-score was 1.53 (inactive) in [8]; -1.69 in assay [9]; -2.16 in [12]; -3.86 (inactive) in assay [13]; -0.335 (inactive) in [14]; -0.331 (inactive) in [15]. The composite z-score is -0.558 (inactive) in assay [4], 0.103 in assay [10], 1.54 (inactive) in assay [11] and -0.135 in the assay with XIP peptide (Xip251-270).
As to `CCCCCCc1nc(-c2ccc(-c3ccc(Cl)c(Cl)c3)o2)cc2c1[Si](C(C)C)(C(C)C)O[C@H]2c1ccccc1`, the z-score in assay [1] was 1.32; in assay [2], -0.911 (inactive); in assay [3], 0.551 (inactive); in assay [5] it was -0.771 (inactive); in [6] it was -0.361 (inactive); in assay [7] it was 0.708 (inactive). In addition, the z-score in assay [8] is 0.447 (inactive); in assay [9] it was 0.0719; in assay [12], -1.3; in assay [13], -1.4 (inactive); in assay [14], -0.682 (inactive); in assay [15], -0.449 (inactive). Further, the composite z-score in assay [4] was -0.206 (inactive); in assay [10] it was -0.0641; in [11] it was 2.93 (inactive); with XIP peptide (Xip251-270), 0.393.
`CCCNC(=O)[C@@]1(Sc2ccc(C)cc2)CC(=O)N(Cc2ccccc2C(F)(F)F)[C@@H]1c1ccc(CO)cc1I`: the z-score in [1] is -0.103; in assay [2], -3.06 (inactive); in [3], -2.54 (inactive); in assay [5], 0.298 (inactive); in assay [6] it was -1.68 (inactive); in assay [7], 0.044 (inactive). The z-score in [8] is -0.478 (inactive); in assay [9] it was -2.15; in assay [12], -1.69; in assay [13] it was -1.3 (inactive); in assay [14], -0.104 (inactive); in assay [15], 0.0829 (inactive). Further, the composite z-score in assay [4] is -0.469 (inactive); in assay [10], -0.181; in assay [11], -0.163 (inactive); with XIP peptide (Xip251-270) it was 0.704.
Take `CCCCC(=C=CC[C@@H](O)c1cccc(OCCO)c1)C[C@@H](O)c1ccccn1`: the z-score in assay [1] is 0.599; in [2], -1.56 (inactive); in [3], 0.0382 (inactive); in [5], 0.968 (inactive); in [6] it was 0.129 (inactive); in assay [7] it was 0.584 (inactive). Further, the z-score in assay [8] is 0.493 (inactive); in assay [9], 0.695; in assay [12], -0.12; in assay [13], -5.42 (inactive); in [14], -0.0346 (inactive); in assay [15], 0.159 (inactive). Further, the composite z-score is -1.42 (inactive) in assay [4], -0.102 in assay [10], 1.26 (inactive) in assay [11] and 0.75 with XIP peptide (Xip251-270).
For `C=CC[C@@]1(C(=O)N2CCCCC2)N=C(c2ccc(OCCCO)cc2)O[C@@H]1c1ccccc1CN=[N+]=[N-]`, the z-score in assay [1] was 0.0157; in [2] it was -0.924 (inactive); in assay [3] it was -1.13 (inactive); in assay [5], 0.205 (inactive); in [6], 0.607 (inactive); in [7] it was 0.673 (inactive). In addition, the z-score in assay [8] is -0.526 (inactive); in assay [9] it was -1.97; in [12], -2.21; in assay [13] it was -0.0816 (inactive); in assay [14] it was -0.514 (inactive); in [15], -0.604 (inactive). Moreover, the composite z-score in assay [4] was -0.0512 (inactive); in [10], 0.0297; in assay [11] it was 0.274 (inactive); with XIP peptide (Xip251-270), 0.888.
Turning to `O=C(CS)NCCCCCNC(=O)[C@H]1C[C@H]2C(=O)NCC(=O)N2[C@H]1c1cccc(OCCO)c1`, the z-score in [1] was 0.942; in assay [2], -0.191 (inactive); in assay [3], 1.49 (inactive); in assay [5], -0.764 (inactive); in [6] it was -0.39 (inactive); in [7], 0.325 (inactive). In addition, the z-score is 0.261 (inactive) in [8]; 1.28 in assay [9]; 1.01 in assay [12]; -1.67 (inactive) in assay [13]; -0.56 (inactive) in [14]; -0.321 (inactive) in assay [15]. For the same molecule, the composite z-score is 0.258 (inactive) in [4], 0.0174 in assay [10], -0.109 (inactive) in [11] and 0.388 with XIP peptide (Xip251-270).
